Among the test systems are RPMI-8226 leukemia; OVCAR-8 ovarian; OVCAR-5 ovarian; OVCAR-4 ovarian; SK-OV-3 ovarian; IGROV1 ovarian; OVCAR-3 ovarian; HS 578T breast; NCI/ADR-RES ovarian; T-47D breast; BT-549 breast; MDA-MB-435 melanoma; SW-620 colon; MCF7 breast; HCT-116 colon; HCC-2998 colon; KM12 colon.
Experiment in all cases: NCI-60 one-dose screen, 48 h (100 = growth as untreated, 0 = no growth, -100 = all killed)
Holding throughout (conditions): 10 µM

This is part of a sample that, as a whole, favours compounds with a hit. Of some 83,000 tested, about 20% had one in any assay.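 Values shown are percent growth following 48 h exposure of cells in 96-well plates to a single concentration of compound; below 10 was considered active.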 Unmarked numbers belong to inactive results. Activity calls are given as the source filed them.

Turning to `COc1ccc(-c2cc(-c3ccc(N(C)C)cc3)c(C#N)c(N3CCCC3)n2)cc1`, the growth with RPMI-8226 leukemia is 38.7%; in the assay with OVCAR-8 ovarian, 83.3%; in the assay on OVCAR-5 ovarian, 64.8%; in the assay with OVCAR-4 ovarian it was 81.4%; in the assay with SK-OV-3 ovarian, 72.7%; with IGROV1 ovarian, 64.9%. The growth in the assay on OVCAR-3 ovarian is 105%; in the assay with HS 578T breast it was 103%; with NCI/ADR-RES ovarian, 61.8%; in the assay on T-47D breast, 67%; in the assay on BT-549 breast, 74.4%; in the assay on MDA-MB-435 melanoma, 90.4%. Besides, the growth in the assay with SW-620 colon is 94.4%; with MCF7 breast, 103%; in the assay with HCT-116 colon, 67.7%; in the assay on HCC-2998 colon, 83.6%; in the assay with KM12 colon, 95.4%.
As for `COc1cc(Nc2ccnc(NCCNc3ccnc4cc(Cl)ccc34)n2)cc(OC)c1`, the growth is -42.7% (active) in the assay on RPMI-8226 leukemia; 45.4% in the assay with OVCAR-8 ovarian; 43.9% in the assay with OVCAR-5 ovarian; 42.4% in the assay on OVCAR-4 ovarian; 75.1% in the assay on SK-OV-3 ovarian; 23.6% in the assay on IGROV1 ovarian. Besides, the growth in the assay on OVCAR-3 ovarian was 56.8%; with HS 578T breast, 63.7%; in the assay with NCI/ADR-RES ovarian, 67.9%; in the assay with T-47D breast, 15.5%; in the assay with BT-549 breast, 51.4%; with MDA-MB-435 melanoma it was -50.7% (active). Besides, the growth in the assay on SW-620 colon was 19.9%; in the assay with MCF7 breast, 8.25% (active); with HCT-116 colon it was -20.2% (active); in the assay on HCC-2998 colon it was 29.7%; with KM12 colon, 55.3%.
Take `COc1cc(NC(=O)c2sc3nc4c(cc3c2N)C(O)CCC4)cc(OC)c1` (stereo not drawn): the growth is 88.2% in the assay with RPMI-8226 leukemia; 97.5% in the assay with OVCAR-8 ovarian; 100% in the assay on OVCAR-5 ovarian; 96.6% with OVCAR-4 ovarian; 97.4% with SK-OV-3 ovarian; 85.7% in the assay with IGROV1 ovarian. Also, the growth is 95.3% with OVCAR-3 ovarian; 106% in the assay on HS 578T breast; 87.3% in the assay on NCI/ADR-RES ovarian; 90.8% in the assay with T-47D breast; 100% in the assay with BT-549 breast; 8.37% (active) with MDA-MB-435 melanoma. For the same molecule, the growth with SW-620 colon was 66.1%; with MCF7 breast, 50.7%; in the assay on HCT-116 colon, 84.2%; in the assay with HCC-2998 colon it was 78.9%; in the assay on KM12 colon, 69.5%.
`COc1cc(-c2cc(/C=C3\C(=O)Nc4ccc(Cl)cc43)[nH]n2)cc(OC)c1OC`: the growth was -18.3% (active) in the assay with RPMI-8226 leukemia; 7.57% (active) in the assay on OVCAR-8 ovarian; 68.4% in the assay with OVCAR-5 ovarian; 17% with OVCAR-4 ovarian; 82.5% in the assay with SK-OV-3 ovarian; -10.2% (active) with IGROV1 ovarian. Also, the growth is 34.2% with OVCAR-3 ovarian; 6.98% (active) in the assay on HS 578T breast; 11.4% in the assay with NCI/ADR-RES ovarian; 24.8% with T-47D breast; 27.1% in the assay with BT-549 breast; 10.3% with MDA-MB-435 melanoma. The growth in the assay on SW-620 colon was 27.3%; in the assay with MCF7 breast, 0.175% (active); with HCT-116 colon, 4.26% (active); in the assay on HCC-2998 colon, 73.2%; with KM12 colon, 7.16% (active).
With `COc1ccc(Nc2ccnc(NCCNc3ccnc4cc(Cl)ccc34)n2)cc1`, the growth with RPMI-8226 leukemia was -22.9% (active); in the assay on OVCAR-8 ovarian it was 59.5%; with OVCAR-5 ovarian, 51.2%; with OVCAR-4 ovarian, 37.1%; with SK-OV-3 ovarian, 74.7%; with IGROV1 ovarian it was 24.6%. For the same molecule, the growth in the assay on OVCAR-3 ovarian is 60.3%; in the assay on HS 578T breast, 76.8%; in the assay on NCI/ADR-RES ovarian, 66.8%; in the assay on T-47D breast, 34.9%; in the assay on BT-549 breast it was 61%; in the assay with MDA-MB-435 melanoma it was -39.1% (active). Besides, the growth was 36.4% with SW-620 colon; 14.3% with MCF7 breast; 3.11% (active) in the assay on HCT-116 colon; 41.1% with HCC-2998 colon; 62.2% in the assay on KM12 colon.
As to `COc1ccc2c(c1)sc1nc(-c3ccccc3)c(-c3ccc(O)c(OC)c3)n12`, the growth is 78.5% with RPMI-8226 leukemia; 97.5% in the assay with OVCAR-8 ovarian; 107% in the assay with OVCAR-5 ovarian; 102% in the assay with OVCAR-4 ovarian; 96% in the assay with SK-OV-3 ovarian; 72.8% with IGROV1 ovarian. Further, the growth in the assay on OVCAR-3 ovarian was 83.5%; in the assay with HS 578T breast, 84.6%; in the assay on NCI/ADR-RES ovarian, 64.6%; with T-47D breast, 111%; with BT-549 breast, 68.2%; with MDA-MB-435 melanoma, -24.6% (active). Moreover, the growth was 39.9% in the assay with SW-620 colon; 93.4% with MCF7 breast; 33.2% in the assay on HCT-116 colon; 42.5% in the assay with HCC-2998 colon; 37.1% with KM12 colon.
Consider `COc1ccc(/C=C/C(=O)Nc2ccc(-c3nc4ccc(F)cc4s3)cc2)cc1`, for which the growth was 75.4% in the assay with RPMI-8226 leukemia; 103% in the assay with OVCAR-8 ovarian; 112% in the assay with OVCAR-5 ovarian; 83.2% in the assay on OVCAR-4 ovarian; 114% with SK-OV-3 ovarian; 104% in the assay with IGROV1 ovarian. Besides, the growth with OVCAR-3 ovarian is 113%; with HS 578T breast, 111%; with NCI/ADR-RES ovarian it was 111%; in the assay on T-47D breast, 91%; in the assay with BT-549 breast, 86.7%; in the assay on MDA-MB-435 melanoma it was 97%. In addition, the growth is 106% in the assay with SW-620 colon; 38.9% in the assay on MCF7 breast; 88.5% with HCT-116 colon; 99.1% with HCC-2998 colon; 101% in the assay with KM12 colon.
For the molecule `COc1cc(/C=C2\CCCC3=C2N=C2SC=NN2C3c2cc(OC)c(OC)c(OC)c2)cc(OC)c1OC` (stereo not drawn), the growth in the assay with RPMI-8226 leukemia was -22.5% (active); with OVCAR-8 ovarian it was 9.84% (active); with OVCAR-5 ovarian it was 91.9%; with OVCAR-4 ovarian it was 47%; with SK-OV-3 ovarian, 57.4%; with IGROV1 ovarian, 29%. The growth was 29.3% with OVCAR-3 ovarian; 42.8% in the assay with HS 578T breast; 18.5% in the assay with NCI/ADR-RES ovarian; 61.4% in the assay on T-47D breast; 37.9% in the assay on BT-549 breast; -13.2% (active) in the assay with MDA-MB-435 melanoma. Further, the growth with SW-620 colon was 18.5%; in the assay on MCF7 breast it was 27.4%; with HCT-116 colon, -23.5% (active); in the assay with HCC-2998 colon, 4.77% (active); in the assay on KM12 colon it was -23.5% (active).
As to `O=C(Nc1nc(-c2ccccc2Cl)cs1)c1cc(-c2ccc(Cl)cc2)nc2ccc(Cl)cc12`, the growth in the assay with RPMI-8226 leukemia was 14%; in the assay on OVCAR-8 ovarian, 1.38% (active); with OVCAR-5 ovarian, 102%; in the assay on OVCAR-4 ovarian it was 44%; with SK-OV-3 ovarian, 82%; in the assay with IGROV1 ovarian, 24.4%. Moreover, the growth with OVCAR-3 ovarian was 2.87% (active); in the assay with HS 578T breast, 14.9%; with NCI/ADR-RES ovarian, 2.23% (active); in the assay on T-47D breast, 64.3%; in the assay on BT-549 breast it was -9.33% (active); in the assay on MDA-MB-435 melanoma, -46.9% (active). Further, the growth with SW-620 colon is 26.7%; with MCF7 breast it was 11.2%; in the assay on HCT-116 colon it was 6.81% (active); in the assay on HCC-2998 colon, 90.7%; in the assay on KM12 colon, 12.4%.

Values taken from PubChem BioAssay (NCI).
